Structures are written as SMILES. Compounds without any hit were thinned out: in the full panel of roughly 79,000, 15% have a hit. A number with no mark means an inactive call. Cut-off read from the data, not from the text of the source: active = growth inhibition above about 70%; inactive = the rest.

Results on 16 molecules are retold here after PubChem BioAssay (NCI).

A short description of the assay: NCI Yeast Anticancer Drug Screen. Data for the cln2 rad14 strain (AID 165).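 Note: 0% = growth equal to vehicle treated cultures.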 The following applies: S. cerevisiae cln2 rad14 strain, at 50.0 µM, active compounds read high. The method in brief: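 cln2 rad14 yeast strain; compound exposure; growth inhibition read vs vehicle controls.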
Take `CC(=O)OC1CC23CCC(=O)C2(CC3)C1` (stereo unspecified): the growth inhibition was -30.1%.
The same measure for `N#Cc1c(C(F)(F)F)cc(-c2cccs2)nc1SC(C(=O)Nc1c(F)cccc1F)c1ccccc1` (stereo unspecified): 20.2%.
In the case of `NC(=S)c1ccc[n+](Cc2c(Cl)cccc2Cl)c1` it was -13.3%; in that of `O=C1CC(c2ccccc2)NCN1` (stereo unspecified), 2.2%; in that of `O=C(C[n+]1cc(Br)cc(Br)c1)c1ccc(Br)cc1`, -0.9%.
Take `COc1ccccc1C(OC)c1ccccc1C(=O)O` (stereo unspecified): the growth inhibition was -12.5%.
The same measure for `COc1cc(C(C)Cl)ccc1OC(=O)c1ccccc1` (stereo unspecified): -10.2%; for `N=C(c1ccc2ccccc2c1)c1ccccc1Cc1ccccc1`: -52.5%; for `COc1cc([C@@H]2C3C(=O)c4ccccc4C3[C@@H](c3cc(OC)c(OC)c(OC)c3)C23Cc2ccccc2C3=O)cc(OC)c1OC` (stereo partly specified): 4.55%.
For the molecule `CC(C)n1nnnc1-c1ccccc1`, the growth inhibition was -15.9%.
For `NC1NC(=O)C(CCCOc2ccc([N+](=O)[O-])cc2)C(c2ccccc2)N1` (stereo unspecified), the growth inhibition is 2.35%.
The same measure for `N#C/C(=C\c1ccco1)c1ccc([N+](=O)[O-])cc1`: -0.25%.
The same measure for `COc1cc2c(cc1O)CN1Cc3c(ccc(OC)c3O)C2C1` (stereo unspecified): -1.15%; for `CCCCC1(CO)NC(=O)NC1=O` (stereo unspecified): 8.95%; for `c1ccc(-c2cc(-c3ccccc3)c3ccc4c(-c5ccccc5)cc(-c5ccccc5)c5ccc2c3c54)cc1`: 11.6%.
`CN(C(=O)Sc1ccc([N+](=O)[O-])cc1)c1ccc([N+](=O)[O-])cc1`: the growth inhibition was 4.05%.
